Assay results: the supplement of paper PMC13380429

Columns and labels:
[1] = tested on: Vero E6 infected with SARS-CoV-2; assay: morphology score (similarity to uninfected cells); higher = more like uninfected cells; settings: 24 h
[2] = tested on: Vero E6 infected with SARS-CoV-2; assay: SARS-CoV-2 infection rate relative to infected DMSO; higher = more infection, active = 60 or less; settings: 24 h

| Compound | morphology score [1] | SARS-CoV-2 infection rate [2] |
| --- | --- | --- |
| CCOc1ccc2nc(SCCN3CCOCC3)[nH]c2c1 [afobazole] (10 µM) | -0.0209 | 111% (inactive) |
| C[C@@H]1NC(C)(C)CO[C@@]1(O)c1cccc(Cl)c1 [radafaxine] (10 µM) | -0.0433 | 110% (inactive) |
| Nc1ccn([C@H]2CO[C@@H](CO)S2)c(=O)n1 [apricitabine] (10 µM) | 0.071 | 108% (inactive) |
| Cc1cc2c(N3CCCC3)nc(N3CCCC3)nc2n1C (10 µM) | 0.452 | 75% (inactive) |
| FC(F)(F)c1cc(CO[C@H]2CCCN[C@H]2c2ccccc2)cc(C(F)(F)F)c1 (10 µM) | 0.777 | 16% (active) |
| CNC(=O)[C@H](Cc1ccccc1)NC(=O)[C@H](CC(C)C)[C@H](CSc1cccs1)C(=O)NO [batimastat] (10 µM) | 0.0292 | 104% (inactive) |
| CNC(=N)NC(=O)Nc1c(C)cccc1C [lidamidine] (10 µM) | -0.327 | 118% (inactive) |
| COc1ccn2ncc(-c3nc4[nH]nc(NC(=O)c5ccc(F)cc5)c4cc3F)c2c1 (10 µM) | 0.00883 | 111% (inactive) |
| O[C@H]1CC[C@H](Nc2nc(-c3ccccc3)nc3[nH]ccc23)CC1 (10 µM) | 0.409 | 93% (inactive) |
| CCCCN1CCCCC1C(=O)Nc1c(C)cccc1C (stereo not given) [bupivacaine] (10 µM) | 0.0282 | 110% (inactive) |
| O=C(O)c1ccccc1Nc1cccc(OCc2ccc3ccccc3n2)c1 (10 µM) | 0.0319 | 95.5% (inactive) |
| C[C@@]1(O)[C@H](O)[C@@H](CO)O[C@H]1n1cnc2c(NC3CCCC3)nc(Cl)nc21 (10 µM) | 0.0826 | 102% (inactive) |
| N[C@@H](C(=O)N[C@@H]1C(=O)N2C(C(=O)O)=C(Cl)CS[C@H]12)c1ccccc1 [cefaclor] (10 µM) | 0.0453 | 104% (inactive) |
| N#Cc1c(-c2ccccc2)cc(-c2cc(Br)ccc2O)[nH]c1=O (10 µM) | 0.048 | 110% (inactive) |
| Nc1nc(N)nc(-c2cc(Cl)ccc2Cl)n1 [irsogladine] (10 µM) | 0.168 | 94.5% (inactive) |
| CNC(=O)ON(C(C)=O)C(=O)NC [caracemide] (10 µM) | 0.0974 | 104% (inactive) |
| CC(=O)NC[C@H]1CN(c2ccc(N3CCOCC3)c(F)c2)C(=O)O1 [linezolid] (10 µM) | 0.0235 | 112% (inactive) |
| CCOc1ccccc1C(N)=O [ethenzamide] (10 µM) | -0.0139 | 118% (inactive) |
| CC1=C(/C=C/C(C)=C/C=C/C(C)=C/CO)C(C)(C)CCC1 [retinol] (10 µM) | -0.0178 | 110% (inactive) |
| CN(C)CCCSC(=N)N [dimaprit] (10 µM) | 0.245 | 94.5% (inactive) |
| CC(C)(C)c1ccc(/C=C/C(=O)Nc2ccc3c(c2)OCCO3)cc1 (10 µM) | -0.068 | 110% (inactive) |
| CCCCOc1ccc(C(=O)Nc2ccc(F)cc2F)cc1 (10 µM) | 0.18 | 106% (inactive) |
| CC1CCN(CC[C@H]2CCCN2S(=O)(=O)c2cccc(O)c2)CC1 (10 µM) | 0.0739 | 102% (inactive) |
| C[C@@H]1COCCN1c1cc(C2([S@](C)(=N)=O)CC2)nc(-c2ccnc3[nH]ccc23)n1 (0.833333 µM) | 0.0164 | 90% (inactive) |
| NCC(=O)Nc1ccc(-n2nc(C(F)(F)F)cc2-c2ccc3c(ccc4ccccc43)c2)cc1 (0.833333 µM) | -0.089 | 99.5% (inactive) |
| CC(=O)O[C@]1(C(C)=O)CC[C@H]2[C@@H]3C=C(C)C4=CC(=O)CC[C@]4(C)[C@H]3CC[C@@]21C [megestrol-acetate] (10 µM) | 0.21 | 100% (inactive) |
| COc1ccccc1OCC(O)CO (stereo not given) [guaifenesin] (10 µM) | -0.044 | 112% (inactive) |
| COc1cc2c(cc1OC)C(=O)C(CC1CCN(Cc3ccccc3)CC1)C2 (stereo not given) [donepezil] (10 µM) | 0.153 | 100% (inactive) |
| CCCCCCCC/C=C/CCCCCCCC(=O)OC[C@H]1O[C@@H](n2ccc(N)nc2=O)C(F)(F)[C@@H]1O [gemcitabine-elaidate] (0.833333 µM) | 0.0895 | 112% (inactive) |
| CN[C@@H]1[C@@H](O[C@H]2O[C@H](CO)[C@@H](N)[C@H](O)[C@H]2O)O[C@H]2C[C@@H](N)[C@@H](O[C@H]3[C@H](O)[C@@H](O)[C@H](N)C[C@@H]3N)O[C@@H]2[C@@H]1O [apramycin] (10 µM) | 0.0655 | 98% (inactive) |
